In this experiment the test system is Salmonella enterica serovar Typhimurium SL1344. Description: normalized intracellular growth (luminescence, IQM-normalized) in RAW264.7 macrophages (fraction of plate interquartile mean); higher = more bacterial growth (less inhibition). Conditions: 10 µM.

Molecules are shown by their SMILES. ± gives the standard deviation of the averaged measurements. Over roughly 1,600 compounds, “normalized intracellular growth (luminescence, IQM-normalized) in RAW264.7 macrophages” has its median near 1; the lowest 2% begin near 0.43. The sample as a whole holds a higher share of the lowest values than the screen did.

In the case of `CC(=O)N(CC(O)CO)c1c(I)c(C(=O)NCCO)c(I)c(C(=O)NCC(O)CO)c1I` (stereo not drawn), the normalized intracellular growth runs as follows: (time point: T3 (3 h)) 0.938 ± 0.063; (time point: Tfinal (~6 h)) 1.17 ± 0.091.

For `OC[C@H]1O[C@H](O[C@]2(CCl)O[C@H](CCl)[C@@H](O)[C@@H]2O)[C@H](O)[C@@H](O)[C@H]1Cl`, the normalized intracellular growth was 0.91 ± 0.095 (time point: T3 (3 h)) and 0.0259 ± 0.0051 (time point: Tfinal (~6 h)).

As to `OC[C@H]1O[C@@H](O[C@@H]2[C@@H](CO)OC(O)(CO)[C@H]2O)[C@H](O)[C@@H](O)[C@H]1O` (mixture of isomers), the normalized intracellular growth runs as follows: (time point: T3 (3 h)) 0.999 ± 0.021; (time point: Tfinal (~6 h)) 0.958 ± 0.011.

`OC[C@H]1O[C@H](O[C@H]2[C@H](O)[C@@H](O)C(O)O[C@@H]2CO)[C@H](O)[C@@H](O)[C@@H]1O` (stereo partly drawn) displayed a normalized intracellular growth (time point: T3 (3 h)) of 0.919 ± 0.086 and a normalized intracellular growth (time point: Tfinal (~6 h)) of 0.986 ± 0.012.

For the compound `COc1ccc(C(=O)c2ccccc2)c(O)c1`, the normalized intracellular growth is 0.948 ± 0.07 (time point: T3 (3 h)) and 0.417 ± 0.083 (time point: Tfinal (~6 h)).

Regarding `COc1ccc(C(=O)c2ccccc2O)c(O)c1`, the normalized intracellular growth is 1 ± 0.047 (time point: T3 (3 h)) and 1.24 ± 0.031 (time point: Tfinal (~6 h)).

As to `COc1ccc(C(=O)c2ccc(C)cc2)c(O)c1`, the normalized intracellular growth by setting is: (time point: T3 (3 h)) 1.02 ± 0.028; (time point: Tfinal (~6 h)) 0.926 ± 0.2.

In the case of `Cc1cc(O)cc(C)c1Cl`, the normalized intracellular growth runs as follows: (time point: T3 (3 h)) 1.03 ± 0.075; (time point: Tfinal (~6 h)) 1.11 ± 0.071.

For the compound `N=c1ccn2c(n1)O[C@H]1[C@H](O)[C@@H](CO)O[C@H]12`, the normalized intracellular growth (time point: T3 (3 h)) was 1 ± 0.029 and the normalized intracellular growth (time point: Tfinal (~6 h)) came to 1.16 ± 0.016.

The compound `CCn1cc(C(=O)O)c(=O)c2ccc(C)nc21` came in with a normalized intracellular growth (time point: T3 (3 h)) of 0.994 ± 0.03 and a normalized intracellular growth (time point: Tfinal (~6 h)) of 0.881 ± 0.37.

Take `CCn1cc(C(=O)O)c(=O)c2cc(F)c(N3CCNC(C)C3)c(F)c21` (stereo not drawn): the normalized intracellular growth runs as follows: (time point: T3 (3 h)) 0.996 ± 0.098; (time point: Tfinal (~6 h)) 0.0187 ± 0.0027.

On to `COc1c(N2CCNC(C)C2)c(F)cc2c(=O)c(C(=O)O)cn(C3CC3)c12` (stereo not drawn), for which the normalized intracellular growth amounted to 1.02 ± 0.13 (time point: T3 (3 h)) and 0.015 ± 0.0035 (time point: Tfinal (~6 h)).

Regarding `CCn1cc(C(=O)O)c(=O)c2cc(F)c(N3CCNCC3)nc21`, the normalized intracellular growth by setting is: (time point: T3 (3 h)) 0.916 ± 0.07; (time point: Tfinal (~6 h)) 0.245 ± 0.036.

Regarding `COc1c(N2C[C@@H]3CCCN[C@@H]3C2)c(F)cc2c(=O)c(C(=O)O)cn(C3CC3)c12`, the normalized intracellular growth is 1.41 ± 0.1 (time point: T3 (3 h)) and 0.00827 ± 0.001 (time point: Tfinal (~6 h)).

Consider `CCn1cc(C(=O)O)c(=O)c2cnc(N3CCNCC3)nc21`, for which the normalized intracellular growth runs as follows: (time point: T3 (3 h)) 0.974 ± 0.034; (time point: Tfinal (~6 h)) 0.533 ± 0.082.

On to `CO/N=C1\CN(c2nc3c(cc2F)c(=O)c(C(=O)O)cn3C2CC2)CC1CN` (stereo not drawn), for which the normalized intracellular growth came out at 0.967 ± 0.014 (time point: T3 (3 h)) and 1.15 ± 0.048 (time point: Tfinal (~6 h)).

With `CC(C)(CO)[C@@H](O)C(=O)NCCC(=O)NCCSSCCNC(=O)CCNC(=O)[C@H](O)C(C)(C)CO`, the normalized intracellular growth reads like this: (time point: T3 (3 h)) 0.981 ± 0.048; (time point: Tfinal (~6 h)) 0.976 ± 0.089.

Consider `OCc1cccnc1`, for which the normalized intracellular growth by setting is: (time point: T3 (3 h)) 1.056 ± 0.0048; (time point: Tfinal (~6 h)) 0.97 ± 0.051.

On to `O=S(=O)(c1cccc2cnccc12)N1CCCNCC1`, for which the normalized intracellular growth worked out at 1.02 ± 0.035 (time point: T3 (3 h)) and 1.13 ± 0.067 (time point: Tfinal (~6 h)).

On to `NC(=O)NS(=O)(=O)c1ccc(N)cc1`, for which the normalized intracellular growth reads like this: (time point: T3 (3 h)) 0.98 ± 0.031; (time point: Tfinal (~6 h)) 0.881 ± 0.095.

For `FC(F)(Cl)C(F)(F)Cl`, the normalized intracellular growth was 1.02 ± 0.023 (time point: T3 (3 h)) and 0.675 ± 0.21 (time point: Tfinal (~6 h)).

As for `NC1CCN(c2c(F)cc3c(=O)c(C(=O)O)cn(C4CC4)c3c2Cl)C1` (stereo not drawn), the normalized intracellular growth reads like this: (time point: T3 (3 h)) 1.49 ± 0.071; (time point: Tfinal (~6 h)) 0.00632 ± 0.00035.

Take `CC(=O)OCC(=O)[C@@]1(O)CC[C@H]2[C@@H]3CCC4=CC(=O)C=C[C@]4(C)[C@@]3(Cl)[C@@H](Cl)C[C@@]21C`: the normalized intracellular growth was 0.961 ± 0.062 (time point: T3 (3 h)) and 1.13 ± 0.022 (time point: Tfinal (~6 h)).

For `CCCCCCCCCc1ccc(OCCOCCOCCOCCOCCOCCOCCOCCOCCO)cc1`, the normalized intracellular growth worked out at 0.99 ± 0.013 (time point: T3 (3 h)) and 1.1 ± 0.048 (time point: Tfinal (~6 h)).

The values above are taken from the supplement of paper PMC6331611.
